Hits are enriched below; roughly 18% of the tested compounds scored in any of these assays.
TDP1 cell noCPT: qHTS for Inhibitors of human tyrosyl-DNA phosphodiesterase 1 (TDP1): qHTS in cells in absence of CPT | DT40 Tdp1-/- hTDP1 cells, no CPT, ATP luminescence, 48 h | Potency, µM (doses to about 46.2 µM), without a hit: at the highest dose activity change, negative = growth inhibition, hits mostly inhibitors | 420,000 tested, 15% active; also: potency is read from the fitted curve at half-maximal effect; nearly all actives have a fitted effect of over 55% in size
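Chicken DT40 Tdp1-/- cells stably complemented with human TDP1 were seeded at 400 cells/well with DMSO in place of 20 nM camptothecin. After compound pinning, cells grew at least 48 hr at 37 °C; viability read by CellTiter-Glo luminescence.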
Six1-Eya2 inh: inhibitors of human Six1/Eya2 interaction; AID 651725; activity change, % (concentration not given with the values); Q15475+O00167; 360,000 tested, 0.56% active; AlphaScreen GST-Six1/His-Eya2 binding, biochemical; stronger effect = lower value; in the data active = activity change below about -65%; inconclusive = mostly about -30% to -63%
Target sequence (O00167 whole entry, looked up): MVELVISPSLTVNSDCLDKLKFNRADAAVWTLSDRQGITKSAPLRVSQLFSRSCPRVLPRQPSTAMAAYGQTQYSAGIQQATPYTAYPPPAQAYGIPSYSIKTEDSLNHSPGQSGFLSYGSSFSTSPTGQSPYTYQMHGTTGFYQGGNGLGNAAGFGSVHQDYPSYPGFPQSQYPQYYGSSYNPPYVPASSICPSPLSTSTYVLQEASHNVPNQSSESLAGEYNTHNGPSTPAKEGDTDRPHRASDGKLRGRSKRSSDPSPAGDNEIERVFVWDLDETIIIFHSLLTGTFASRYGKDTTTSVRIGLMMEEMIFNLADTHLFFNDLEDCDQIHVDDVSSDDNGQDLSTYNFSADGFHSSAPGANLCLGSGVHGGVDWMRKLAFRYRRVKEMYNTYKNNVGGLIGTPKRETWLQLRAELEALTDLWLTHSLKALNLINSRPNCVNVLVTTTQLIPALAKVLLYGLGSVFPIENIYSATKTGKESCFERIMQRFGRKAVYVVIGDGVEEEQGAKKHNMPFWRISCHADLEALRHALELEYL
Target sequence (Q15475 whole entry, looked up): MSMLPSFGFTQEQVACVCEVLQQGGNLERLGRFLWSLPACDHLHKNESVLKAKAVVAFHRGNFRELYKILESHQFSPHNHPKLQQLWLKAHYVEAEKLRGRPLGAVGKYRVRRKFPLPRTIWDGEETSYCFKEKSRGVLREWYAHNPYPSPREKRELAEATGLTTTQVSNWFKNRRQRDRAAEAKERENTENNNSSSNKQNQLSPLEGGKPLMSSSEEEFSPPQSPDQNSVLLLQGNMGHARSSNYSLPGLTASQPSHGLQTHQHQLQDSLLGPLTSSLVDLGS
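Homogeneous AlphaScreen proximity assay pairing GST-Six1 with His-tagged Eya2 (added as 5X mix: 250 nM and 500 nM) in 50 mM Tris pH 8.0, 300 mM NaCl, 1 mM TCEP. Glutathione donor and nickel acceptor beads; 1 h, 37 °C, dark.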
TDP1 block: TDP1 (human) enzyme inhibition | recombinant TDP1, AlphaScreen DNA substrate cleavage | 350,000 tested, 0.28% active | Potency, µM (doses to about 130 µM), for the others: top-dose activity change, negative = inhibition, hits mostly inhibitors | Q9NUW8 | AID 485290; also: potency is read from the fitted curve at half-maximal effect; nearly all actives have a fitted effect of over 40% in size
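Compounds were preincubated with Tdp1 (1 nM final) for 15 min at room temperature before substrate (15 nM final) started a 5 min reaction; beads (10 ug/ml final) were then added for 10 min before AlphaScreen detection.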
TDP1 cell CPT: growth inhibition of DT40 Tdp1-/-;hTDP1 cells with camptothecin (screen for TDP1 inhibitors). 420,000 tested, 12% active. chicken DT40 Tdp1-/-;hTDP1 cells + 20 nM CPT, ATP luminescence, 48 h. Potency, µM (top dose mostly 46.2 µM), inactives show at the top dose activity change, negative = growth inhibition, hits mostly inhibitors; also: potency is read from the fitted curve at half-maximal effect; nearly all actives have a fitted effect of over 55% in size
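Cell growth measured by CellTiter-Glo luminescence after a minimum 48 h, 37 C compound exposure with 20 nM CPT in Tdp1-knockout DT40 cells stably expressing hTDP1, seeded 400/well; qHTS titration format.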
CtBP-E1A blk: CtBP/E1A binding inhibition. activity change, % (no concentration beside the values). AlphaScreen GST-E1A/His-CtBP binding, 1536-well; stronger effect = lower value. 340,000 tested, 0.49% active; in the data active = activity change below about -65%; inconclusive = mostly about -30% to -63%
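Homogeneous bead-based format: GST-tagged E1A captured on glutathione donor beads, His-tagged CtBP on nickel acceptor beads; compounds precede bead addition by 2 h at 37 °C.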
IL1B secr inh: blocks inflammasome-driven IL-1 beta release. THP-1 LPS/ATP IL-1B secretion, AlphaLISA, 16 h; stronger effect = lower value. activity change, % at 57.5 µM. 360,000 tested, 4.7% active. AID 743279; in the data active = activity change below about -50%; inconclusive = mostly about -30% to -49%
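Secreted IL-1B measured by AlphaLISA bead assay after 16 h compound exposure of THP-1 cells; compounds (final up to 57.5 uM) added 1 h before LPS (250 ng/mL) and ATP (1.25 mM) stimulation; lower signal means less secretion.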
* hit, by the source's call; ? = inconclusive; / = no result given; [ ] = another dose, or the depositor's remark. Unless noted, calls follow the shape of the dose curve; as a rule, active = well fitted curve in the direction sought with a large enough effect; inconclusive = small, poorly fitted or top-dose-only effect, or another doubt; inactive = no such curve, though single readings can be large; an effect the other way counts as inactive or inconclusive. % is scaled to controls: 0 for no effect and ±100 for the full control effect.

SMILES	TDP1 cell noCPT	Six1-Eya2 inh	TDP1 block	TDP1 cell CPT	CtBP-E1A blk	IL1B secr inh
CCCSc1nc(-c2ccccc2)cc(C(F)(F)F)c1C#N	?	11	-7%	?	4	27
C/C(=N/NC(=O)c1ccccn1)c1ccco1	?	-27	-6%	?	?	-5
Cc1ccccc1C(=O)N1CCN(c2ccc(NC(=O)c3ccc4c(c3)OCO4)cc2)CC1	13µM*	2	8%	13µM*	-1	-131*
CC(C)NC(=O)C1C(c2ccc(C(F)(F)F)cc2)=Nc2ccccc2N1C(=O)c1ccco1 (stereo not given)	?	8	/	?	6	13
CSCCC(NC(=O)CCC(=O)OCC(=O)[C@@]1(O)CCC2[C@@H]3CCC4=CC(=O)C=C[C@]4(C)C3[C@@H](O)C[C@@]21C)C(=O)O (stereo not given in full)	-2%	-10	/	-14%	-5	-55*
Cc1ccsc1C(=O)N1CCCCCC1(C)C(=O)NCC(C)C (stereo not given)	-2%	1	/	-13%	5	23
Cc1cccc(CC(=O)Nc2c(C(=O)Nc3cccc(F)c3)oc3ccccc23)c1	?	/	-4%	?	/	/
O=C1CN(S(=O)(=O)c2cc(Br)ccc2Br)CCN1	1%	5	1%	-16%	5	26
CCS(=O)(=O)NCc1ccc2c(c1)cc(C)n2C	1%	2	1%	13%	-4	-19
CN(C)c1ccc(C(=O)C(=O)N2CCN(c3ccccc3)CC2)cc1	?	-9	/	?	-5	-2
C[n+]1ccc(/C=C/c2ccccc2O)c2ccccc21	?	1	1%	?	19	-56*
CCc1ccc(S(=O)(=O)c2nnn3c2nc(NC2CCCCCC2)c2sccc23)cc1	16µM*	/	-8%	?	/	/
COc1ccc2c(c1OC)C(=O)OC2c1ccc(O)cc1 (stereo not given)	13µM*	/	0%	18µM*	/	/
O=C(NCC(c1ccc(F)cc1)N1CCOCC1)c1ccc(C(=O)c2ccccc2)cc1 (stereo not given)	21µM*	3	-3%	?	-3	-10
CCOc1ccc(OCc2cccc(C(=O)O)c2)cc1	8.2µM*	2	1%	15µM*	-1	8
CN1CCN(C(=O)c2cccn(Cc3ccc(C(F)(F)F)cc3)c2=O)CC1	-8%	-1	/	-44%	/	-11
Cc1nc(-c2ccc(NS(=O)(=O)c3ccccc3)cc2)cs1	-23%	-4	2%	-9%	/	?
Cc1ccc(NC(=O)C2(C)CCN2C(=O)C2CCCCC2)cc1C (stereo not given)	18µM*	2	/	?	-1	11
COc1ccc(-c2cc(C(F)(F)F)nc(-n3nc(C(F)(F)F)cc3C)n2)cc1	13µM*	/	-1%	15µM*	/	/
CC1(C)CC(=O)C(C=Nc2cccnc2/N=C/C2=C(O)CC(C)(C)CC2=O)=C(O)C1	?	-7	10%	4.6µM*	0	-10
O=C(CNc1cc(S(=O)(=O)N2CCOCC2)ccc1NCC1CCCO1)Nc1ccc(C(F)(F)F)cc1 (stereo not given)	?	-4	/	?	-22	-62*
CCCCn1c(N)c(N(CC)C(=O)c2cccc(S(=O)(=O)N3CCN(C)CC3)c2)c(=O)[nH]c1=O	1%	9	4%	3%	0	3
CCOc1ccc(NC(=O)C2CCN(C(=O)NCc3ccccc3)CC2)cc1	-19%	4	0%	1%	10	-4
CCc1nccn1CCC(=O)N1CCCC(Nc2ccc(F)cc2)C1 (stereo not given)	2%	0	6%	-16%	-1	25
CCOC(=O)c1c(C)[nH]c(C(=O)OCC(=O)Nc2cc(C)ccc2OC)c1C	4.1µM*	2	2%	2.6µM*	3	40
SMILES	TDP1 cell noCPT	Six1-Eya2 inh	TDP1 block	TDP1 cell CPT	CtBP-E1A blk	IL1B secr inh
O=c1c(O)c(-c2ccc(O)c(O)c2)oc2cc(O)ccc12	6.7µM*	?	-8%	23µM*	-74*	-83*
O=C(NOCc1ccccc1)c1ccc(Cl)cc1	18%	7	0%	-13%	-1	?
O=C(Nc1ccccc1Cl)NC1(C(=O)NCC2CCCO2)CCCCC1 (stereo not given)	0%	-4	6%	31%	5	-25
CCC1C(=O)CC(c2ccc([N+](=O)[O-])cc2)NC1c1ccc([N+](=O)[O-])cc1 (stereo not given)	?	?	0%	?	-9	-100*
Cc1cc(NC(=O)CCN2CCN(C/C=C/c3ccccc3)CC2)ccc1Br	?	0	/	?	-2	-82*
COC(=O)COc1cccc(NC(=O)c2ccc(Cl)cc2)c1	?	-1	3%	?	-14	?
CC(C)Cn1cc(NC(=O)NCc2ccc(Cl)cc2)c2ccccc2c1=O	18µM*	/	6%	?	/	/
Cc1ccc(NCc2ccc(O)c3ncccc23)c(F)c1	/	/	1%	/	/	/
COc1ccc(N2CCN(C(=O)COc3ccc4c(C)cc(=O)oc4c3C)CC2)cc1	2%	-1	3%	-4%	9	34
CCN(C[C@H]1N[C@@](Cc2ccccc2)(C(=O)OC)[C@H]2C(=O)N(Cc3ccccc3)C(=O)[C@@H]12)S(=O)(=O)c1ccc(OC(F)(F)F)cc1	?	-1	2%	?	-2	-1
CCOc1ccc(C(C(=O)NC2CCCC2)N(CCOC)C(=O)CNC(=O)c2ccco2)cc1 (stereo not given)	2%	7	-17%	2%	17	12
COc1ccc(NC(=S)N2CCC(C(=O)c3ccc(Cl)cc3)CC2)cc1	11%	0	/	6%	/	8
COC(=O)c1ccc(NC(=S)N2CCN(Cc3ccc(Cl)cc3)CC2)cc1	16µM*	-12	6%	?	-15	14
O=c1c2ccccc2nc(SCc2nnc(-c3ccccc3)o2)n1-c1ccc(F)cc1F	?	-10	5%	?	-6	23
